# Inconclusive results are not listed. Activity calls are given as the source filed them. How the source made its calls: active means hit-call score of the fitted dose curve at least 0.9, where 1 is the maximum; inconclusive means response in the unintended direction; inactive means score below 0.9.
# Experiments:
# [1] = biological target: human MET Proto-Oncogene, Receptor Tyrosine Kinase (MET), MET (gene 4233) (UniProt P08581); assay: NVS_ENZ_hMet: NovaScreen (NVS) Enzymatic Assay for human MET Proto-Oncogene, Receptor Tyrosine Kinase (MET) (AID 2283180)
# Outline: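 Cell-free MET kinase assay using recombinant protein and fluorescent substrate, with mobility-shift separation; read 1 h after dosing. Primary duplicate at 25 uM; actives in singleton concentration-response to 50 uM maximum. Signal loss versus DMSO.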
# [2] = biological target: human Mitogen-Activated Protein Kinase 1 (MAPK 1), MAPK1 (gene 5594) (UniProt P28482); assay: NVS_ENZ_hMAPK1: NovaScreen (NVS) Enzymatic Assay for human Mitogen-Activated Protein Kinase 1 (MAPK 1) (AID 2283175)
# Outline: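 Cell-free recombinant human MAPK1 enzymatic assay, fluorescence/electrophoretic mobility shift read at 1 h; loss of signal vs DMSO. Primary screen in duplicate at 25 uM; actives (e.g. ≥30% inhibition) run as concentration-response up to 50 uM.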
# [3] = biological target: human Fibroblast Growth Factor Receptor 1 (FGFR1), FGFR1 (gene 2260) (UniProt P11362); assay: NVS_ENZ_hFGFR1: NovaScreen (NVS) Enzymatic Assay for human Fibroblast Growth Factor Receptor 1 (FGFR1) (AID 2283159)
# Outline: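 Cell-free recombinant kinase with fluorescent substrate, product separated by electrophoretic mobility shift; read 1 hour after dosing, loss of signal relative to DMSO. Initial screen in duplicate at 25 uM, actives followed in concentration series.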
# [4] = biological target: rat Corticotropin Releasing Factor Receptor (CRF), Crhr1 (gene 58959) (UniProt P35353); assay: NVS_GPCR_rCRF: NovaScreen (NVS) G Protein-Coupled Receptor Assay for rat Corticotropin Releasing Factor Receptor (CRF) (AID 2283300)
# Outline: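 Rat cortical membranes used as receptor source in a radioligand competitive displacement binding assay; scintillation read 2 h after dosing. Primary screen run in duplicate at 25 uM; loss of signal versus DMSO baseline indicates binding.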
# [5] = biological target: Norway rat Vesicular Monoamine Transporter (VMAT2), neurotransmitter transporter, Slc18a2 (gene 25549) (UniProt Q01827); assay: NVS_TR_rVMAT2: NovaScreen (NVS) Transporter Assay for Norway rat Vesicular Monoamine Transporter (VMAT2), neurotransmitter transporter (AID 2283376);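 further: actives lower the bound radioligand signal below the DMSO level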
# Outline: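 Tissue: rat forebrain extract. Format: competitive radioligand binding, cell-free. Timepoint: 1 h. Readout: filter radiodetection/scintillation. Screen: 25 uM in duplicate, then concentration series for actives. Baseline: DMSO.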
# [6] = biological target: Protein deacetylase HDAC6 (Homo sapiens) (UniProt Q9UBN7); assay: NVS_ENZ_hHDAC6: NovaScreen (NVS) Enzymatic Assay for human Histone Deacetylase 6 (HDAC6) (AID 2283164)
# Outline: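 Recombinant human HDAC6 with fluorescent substrate, 1 h; product separated from substrate by electrophoretic mobility shift. Primary screen in duplicate at 25 uM; actives retested singly in concentration-response up to 50 uM, fitted relative to DMSO.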
# [7] = biological target: human p21 Activated Kinase 4 (PAK4), PAK4 (gene 10298) (UniProt O96013); assay: NVS_ENZ_hPAK4: NovaScreen (NVS) Enzymatic Assay for human p21 Activated Kinase 4 (PAK4) (AID 2283189)
# Outline: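 Cell-free recombinant human PAK4 activity assay; fluorescent substrate and product separated by electrophoretic mobility shift, read 1 h after dosing. Initially tested in duplicate at 25 uM, relative to DMSO baseline.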
# [8] = biological target: rat Monoamine Oxidase, MAO-B, Peripheral (MAOBP), Maob (gene 25750) (UniProt P19643); assay: NVS_ENZ_rMAOBP: NovaScreen (NVS) Enzymatic Assay for rat Monoamine Oxidase, MAO-B, Peripheral (MAOBP) (AID 2283242)
# [9] = biological target: human Neonicotinoid receptor (NNR), CHRNA2 (gene 1135) (UniProt Q15822); assay: NVS_LGIC_hNNR_NBungSens: NovaScreen (NVS) Ligand-Gated Ion Channel Assay for human Neonicotinoid receptor (NNR) (AID 2283313)
# Outline: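 Radioligand displacement on human neuroblastoma membranes, 2 h, filter-based scintillation counting. Primary screen in duplicate at 25 uM; chemicals passing threshold (e.g. 30% inhibition) run singleton concentration-response to 50 uM; loss of binding fitted versus DMSO.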
# [10] = biological target: human Protein Tyrosine Phosphatase Receptor Type C (PTPRC), PTPRC (gene 5788) (UniProt P08575); assay: NVS_ENZ_hPTPRC: NovaScreen (NVS) Enzymatic Assay for human Protein Tyrosine Phosphatase Receptor Type C (PTPRC) (AID 2283212)
# Outline: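 Yeast-extracted human PTPRC used in a cell-free colorimetric enzyme activity read-out, 1 h after dosing. Primary screen in duplicate at 25 uM; actives rerun in concentration-response up to 50 uM, DMSO as baseline.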
# [11] = biological target: human Protein Tyrosine Phosphatase Non-receptor Type 2 (PTPN2), PTPN2 (gene 5771) (UniProt P17706); assay: NVS_ENZ_hPTPN2: NovaScreen (NVS) Enzymatic Assay for human Protein Tyrosine Phosphatase Non-receptor Type 2 (PTPN2) (AID 2283207)
# Outline: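 Cell-free recombinant enzyme with fluorescent substrate, product separated by electrophoretic mobility shift; read 1 h after dosing. Primary screen single concentration (25 uM) in duplicate; actives followed in concentration series; loss of signal versus DMSO.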
# [12] = biological target: human Raf-1 Proto-Oncogene, serine/threonine Kinase (RAF1), RAF1 (gene 5894) (UniProt P04049); assay: NVS_ENZ_hRAF1: NovaScreen (NVS) Enzymatic Assay for human Raf-1 Proto-Oncogene, serine/threonine Kinase (RAF1) (AID 2283216)
# Outline: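 Cell-free recombinant kinase with specific fluorescent substrate, product separated by electrophoretic mobility shift; read 1 h after dosing. Primary screen at 25 uM in duplicate; hits then run in concentration-response up to 50 uM, fitted as loss of signal versus DMSO.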
# [13] = biological target: human Tyrosine Protein Kinase Receptor Tie-2 (Tie2), TEK (gene 7010) (UniProt Q02763); assay: NVS_ENZ_hTie2: NovaScreen (NVS) Enzymatic Assay for human Tyrosine Protein Kinase Receptor Tie-2 (Tie2) (AID 2283225)
# Outline: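 Recombinant human Tie2 kinase activity was read cell-free by fluorescence with electrophoretic mobility shift, 1 hour after dosing. The screen used 25 uM in duplicate, then concentration-response up to 50 uM. Signal loss was scored against DMSO.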
# [14] = test system: guinea pig Atrionatriuretic Peptide Receptor A (ANPA), gene 100135578; assay: NVS_GPCR_gANPA: NovaScreen (NVS) G Protein-Coupled Receptor Assay for guinea pig Atrionatriuretic Peptide Receptor A (ANPA) (AID 2283291)
# Outline: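 Radioligand binding to guinea pig cerebellar membranes was measured after 1 h by filter-based scintillation counting. Chemicals were tested in duplicate at 25 uM, with hits run in concentration-response to a maximum of 50 uM. Binding loss was fitted against DMSO.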
# [15] = biological target: bovine Gamma-Aminobutyric Acid Type A Receptor BDZ, alpha 1 site (GABARa1), GABRA1 (gene 780973) (UniProt P08219); assay: NVS_LGIC_bGABARa1: NovaScreen (NVS) Ligand-Gated Ion Channel Assay for bovine Gamma-Aminobutyric Acid Type A Receptor BDZ, alpha 1 site (GABARa1) (AID 2283321)
# Outline: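 Radioligand competition binding on bovine cortical membranes, 0.75 h, filter-based scintillation counting. Primary single concentration 25 uM in duplicate; actives rerun in concentration-response to 50 uM max. Loss of signal fitted versus DMSO.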
# [16] = biological target: Voltage-dependent N-type calcium channel subunit alpha-1B (Rattus norvegicus) (UniProt Q02294); assay: NVS_IC_rCaChN: NovaScreen (NVS) Ion Channel Assay for rat Calcium Channel, Type N (CaChN) (AID 2283317)
# [17] = biological target: rat Adenylate Cyclase, Forskolin Stimulated, Adcy5 (gene 64532) (UniProt Q04400); assay: NVS_ENZ_rACFSKBinding: NovaScreen (NVS) Enzymatic Assay for rat Adenylate Cyclase, Forskolin Stimulated (AID 2283232)
# Outline: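 Rat forebrain membrane preparation, cell-free, read 1 h after dosing by filter-based scintillation counting. Primary screen in duplicate at 25 uM; actives (e.g. ≥30% inhibition) rerun in concentration-response up to 50 uM; fit versus DMSO.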
# [18] = biological target: human Phosphatase and Tensin Homolog (PTEN), PTEN (gene 5728) (UniProt P60484); assay: NVS_ENZ_hPTEN: NovaScreen (NVS) Enzymatic Assay for human Phosphatase and Tensin Homolog (PTEN) (AID 2283203)
# Outline: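 Cell-free recombinant human PTEN with fluorescent substrate; product separated by electrophoretic mobility shift and read by fluorescence 1 h after dosing. Primary screen in duplicate at 25 uM, actives followed in concentration series versus DMSO.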
# human Mitogen-Activated Protein Kinase 1 (MAPK 1), MAPK1 (gene 5594), sequence (P28482 whole entry, looked up): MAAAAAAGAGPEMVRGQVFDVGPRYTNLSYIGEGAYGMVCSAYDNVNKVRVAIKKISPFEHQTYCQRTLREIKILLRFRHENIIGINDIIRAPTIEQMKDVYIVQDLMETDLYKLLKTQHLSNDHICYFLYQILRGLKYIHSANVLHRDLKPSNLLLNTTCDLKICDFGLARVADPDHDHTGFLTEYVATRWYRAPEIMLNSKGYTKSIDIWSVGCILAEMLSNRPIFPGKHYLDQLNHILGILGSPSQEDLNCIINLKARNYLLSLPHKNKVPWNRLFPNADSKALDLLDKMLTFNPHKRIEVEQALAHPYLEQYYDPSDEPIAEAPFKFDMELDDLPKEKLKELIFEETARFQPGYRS
# human Fibroblast Growth Factor Receptor 1 (FGFR1), FGFR1 (gene 2260), sequence (P11362 whole entry, looked up): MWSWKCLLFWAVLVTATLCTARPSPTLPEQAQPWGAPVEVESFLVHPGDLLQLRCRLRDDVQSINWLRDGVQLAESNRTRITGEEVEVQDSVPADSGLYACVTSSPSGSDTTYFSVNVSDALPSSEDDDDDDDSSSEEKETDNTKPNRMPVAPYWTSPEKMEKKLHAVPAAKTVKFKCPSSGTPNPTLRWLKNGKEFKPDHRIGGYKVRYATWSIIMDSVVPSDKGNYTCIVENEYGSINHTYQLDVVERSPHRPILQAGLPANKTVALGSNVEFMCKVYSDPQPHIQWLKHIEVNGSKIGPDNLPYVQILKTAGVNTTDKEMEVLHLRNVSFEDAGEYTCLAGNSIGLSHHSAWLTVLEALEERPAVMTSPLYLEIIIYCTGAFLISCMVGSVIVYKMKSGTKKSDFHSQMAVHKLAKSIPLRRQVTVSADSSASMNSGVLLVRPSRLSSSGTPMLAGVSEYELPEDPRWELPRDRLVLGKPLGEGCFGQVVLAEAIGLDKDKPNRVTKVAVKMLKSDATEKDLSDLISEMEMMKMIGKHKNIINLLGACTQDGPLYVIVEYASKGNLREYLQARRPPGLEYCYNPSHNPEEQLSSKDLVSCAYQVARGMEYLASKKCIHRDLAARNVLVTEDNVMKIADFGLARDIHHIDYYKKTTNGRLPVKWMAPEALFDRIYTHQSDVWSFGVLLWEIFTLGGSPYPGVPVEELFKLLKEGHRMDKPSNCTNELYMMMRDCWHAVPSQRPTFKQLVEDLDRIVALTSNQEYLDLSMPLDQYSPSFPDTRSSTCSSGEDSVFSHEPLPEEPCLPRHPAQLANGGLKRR
# rat Corticotropin Releasing Factor Receptor (CRF), Crhr1 (gene 58959), sequence (P35353 whole entry, looked up): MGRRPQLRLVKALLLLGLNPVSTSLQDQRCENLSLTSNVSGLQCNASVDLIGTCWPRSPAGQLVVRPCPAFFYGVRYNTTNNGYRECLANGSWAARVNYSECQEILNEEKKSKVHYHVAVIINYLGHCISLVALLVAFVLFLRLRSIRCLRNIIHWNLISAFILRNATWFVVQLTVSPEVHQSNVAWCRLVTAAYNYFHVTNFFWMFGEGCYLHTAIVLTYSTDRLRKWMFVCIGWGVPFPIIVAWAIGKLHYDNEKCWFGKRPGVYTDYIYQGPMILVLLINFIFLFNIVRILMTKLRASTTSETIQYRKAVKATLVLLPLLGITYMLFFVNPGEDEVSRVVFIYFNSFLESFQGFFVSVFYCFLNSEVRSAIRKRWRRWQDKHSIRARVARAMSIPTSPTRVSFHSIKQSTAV
# human MET Proto-Oncogene, Receptor Tyrosine Kinase (MET), MET (gene 4233), sequence (P08581 whole entry, looked up): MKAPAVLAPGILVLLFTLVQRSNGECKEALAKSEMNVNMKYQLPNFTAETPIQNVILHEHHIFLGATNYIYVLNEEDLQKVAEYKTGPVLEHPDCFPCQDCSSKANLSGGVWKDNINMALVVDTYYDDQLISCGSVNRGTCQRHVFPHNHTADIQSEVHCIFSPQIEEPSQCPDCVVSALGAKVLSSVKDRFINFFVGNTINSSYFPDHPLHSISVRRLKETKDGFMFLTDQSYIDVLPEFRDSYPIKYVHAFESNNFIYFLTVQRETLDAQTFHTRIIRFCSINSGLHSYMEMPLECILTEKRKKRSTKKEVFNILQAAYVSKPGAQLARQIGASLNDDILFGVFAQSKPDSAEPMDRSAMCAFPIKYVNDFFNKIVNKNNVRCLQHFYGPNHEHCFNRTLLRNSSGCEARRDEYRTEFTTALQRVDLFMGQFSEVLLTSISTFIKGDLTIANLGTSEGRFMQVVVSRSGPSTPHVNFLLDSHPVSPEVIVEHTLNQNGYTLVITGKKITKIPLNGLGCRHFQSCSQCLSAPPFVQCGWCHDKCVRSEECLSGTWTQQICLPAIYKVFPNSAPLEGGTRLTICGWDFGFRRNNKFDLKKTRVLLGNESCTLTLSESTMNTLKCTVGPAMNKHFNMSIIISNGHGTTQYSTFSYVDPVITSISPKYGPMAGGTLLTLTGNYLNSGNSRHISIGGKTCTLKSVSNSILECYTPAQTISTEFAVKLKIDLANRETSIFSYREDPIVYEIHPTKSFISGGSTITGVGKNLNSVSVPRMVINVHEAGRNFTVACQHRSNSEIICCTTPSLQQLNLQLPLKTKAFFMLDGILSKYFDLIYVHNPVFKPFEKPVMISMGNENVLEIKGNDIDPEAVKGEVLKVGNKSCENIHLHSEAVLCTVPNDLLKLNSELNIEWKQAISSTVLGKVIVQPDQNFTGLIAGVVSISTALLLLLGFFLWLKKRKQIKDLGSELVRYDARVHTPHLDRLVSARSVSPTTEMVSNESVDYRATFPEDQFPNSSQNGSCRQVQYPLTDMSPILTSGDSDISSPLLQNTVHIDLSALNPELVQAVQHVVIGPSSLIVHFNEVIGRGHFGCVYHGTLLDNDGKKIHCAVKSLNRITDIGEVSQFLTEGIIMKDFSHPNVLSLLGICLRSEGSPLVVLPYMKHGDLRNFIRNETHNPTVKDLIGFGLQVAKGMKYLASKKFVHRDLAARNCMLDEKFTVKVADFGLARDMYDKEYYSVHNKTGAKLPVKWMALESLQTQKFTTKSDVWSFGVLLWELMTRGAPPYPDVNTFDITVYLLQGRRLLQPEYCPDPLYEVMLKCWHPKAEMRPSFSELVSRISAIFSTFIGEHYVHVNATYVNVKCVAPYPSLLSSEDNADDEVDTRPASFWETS
# Protein deacetylase HDAC6 (Homo sapiens), sequence (Q9UBN7 whole entry, looked up): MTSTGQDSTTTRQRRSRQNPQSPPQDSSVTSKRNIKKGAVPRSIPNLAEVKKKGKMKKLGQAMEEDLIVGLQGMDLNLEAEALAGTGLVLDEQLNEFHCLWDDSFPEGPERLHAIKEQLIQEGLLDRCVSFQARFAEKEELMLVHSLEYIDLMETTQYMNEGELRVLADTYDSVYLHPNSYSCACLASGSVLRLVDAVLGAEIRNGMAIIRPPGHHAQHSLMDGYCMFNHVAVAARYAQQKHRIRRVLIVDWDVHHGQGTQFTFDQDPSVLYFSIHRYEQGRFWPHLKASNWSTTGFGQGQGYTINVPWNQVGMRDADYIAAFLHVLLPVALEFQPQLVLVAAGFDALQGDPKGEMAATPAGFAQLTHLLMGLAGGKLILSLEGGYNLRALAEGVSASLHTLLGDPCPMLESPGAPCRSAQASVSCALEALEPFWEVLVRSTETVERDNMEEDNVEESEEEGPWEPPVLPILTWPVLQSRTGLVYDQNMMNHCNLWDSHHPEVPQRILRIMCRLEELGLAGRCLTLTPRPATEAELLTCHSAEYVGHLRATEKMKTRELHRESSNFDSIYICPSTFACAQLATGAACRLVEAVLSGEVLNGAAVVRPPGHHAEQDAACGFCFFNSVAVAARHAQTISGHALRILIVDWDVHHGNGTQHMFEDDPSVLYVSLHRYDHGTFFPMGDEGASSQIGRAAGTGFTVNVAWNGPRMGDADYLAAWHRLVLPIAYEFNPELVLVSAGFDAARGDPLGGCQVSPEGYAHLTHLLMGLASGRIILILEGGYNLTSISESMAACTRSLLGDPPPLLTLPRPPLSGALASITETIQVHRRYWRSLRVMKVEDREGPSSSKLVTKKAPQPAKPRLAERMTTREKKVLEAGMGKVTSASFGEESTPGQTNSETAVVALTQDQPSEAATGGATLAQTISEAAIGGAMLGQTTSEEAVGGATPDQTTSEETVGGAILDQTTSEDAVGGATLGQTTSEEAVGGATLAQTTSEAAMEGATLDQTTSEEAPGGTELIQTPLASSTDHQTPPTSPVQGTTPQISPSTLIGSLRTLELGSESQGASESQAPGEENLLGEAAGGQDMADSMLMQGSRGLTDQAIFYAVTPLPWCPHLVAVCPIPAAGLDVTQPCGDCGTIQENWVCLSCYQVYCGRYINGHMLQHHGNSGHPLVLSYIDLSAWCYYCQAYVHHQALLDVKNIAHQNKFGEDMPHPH
# Norway rat Vesicular Monoamine Transporter (VMAT2), neurotransmitter transporter, Slc18a2 (gene 25549), sequence (Q01827 whole entry, looked up): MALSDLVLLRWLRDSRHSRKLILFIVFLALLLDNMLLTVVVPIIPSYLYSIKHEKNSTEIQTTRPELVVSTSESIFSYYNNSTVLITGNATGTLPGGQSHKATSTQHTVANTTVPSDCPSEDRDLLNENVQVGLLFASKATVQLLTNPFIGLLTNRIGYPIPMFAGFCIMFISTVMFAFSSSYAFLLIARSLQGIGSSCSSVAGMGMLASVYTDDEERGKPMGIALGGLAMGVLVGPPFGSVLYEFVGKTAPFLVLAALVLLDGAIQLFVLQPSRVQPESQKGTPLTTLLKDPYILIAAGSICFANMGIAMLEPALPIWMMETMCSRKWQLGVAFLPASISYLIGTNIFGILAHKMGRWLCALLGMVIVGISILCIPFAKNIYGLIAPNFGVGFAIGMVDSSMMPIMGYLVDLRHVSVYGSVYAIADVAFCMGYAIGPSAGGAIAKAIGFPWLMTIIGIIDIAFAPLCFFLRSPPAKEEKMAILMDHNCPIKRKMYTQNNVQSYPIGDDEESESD
compound,measurement,setting,value
CCOCCOCCO,outcome,[1],inactive
Nc1ccn([C@@H]2O[C@H](CO)[C@@H](O)[C@@H]2O)c(=O)n1,outcome,[2],inactive
O=C(O)c1cccc(C[C@@H]2COc3ccc(OCc4nc5cc(F)ccc5s4)cc3[C@@H]2O)c1,outcome,[3],inactive
same,outcome,[2],inactive
same,outcome,[4],inactive
same,outcome,[5],inactive
Cc1[nH]cnc1C[C@H]1CCc2c(C)c3ccccc3n2C1=O,outcome,[6],inactive
same,outcome,[7],inactive
same,AC50,[8],22.2 µM (active)
same,outcome,[9],inactive
same,AC50,[5],0.755 µM (active)
CCCc1cc(=O)[nH]c(=S)[nH]1,outcome,[6],inactive
same,outcome,[2],inactive
CCOc1ccc2c(c1)C(C)=CC(C)(C)N2,outcome,[3],inactive
same,AC50,[10],8.36 µM (active)
O=C(O)c1cc(N=Nc2ccc(S(=O)(=O)Nc3ccccn3)cc2)ccc1O,outcome,[3],inactive
same,outcome,[1],inactive
same,outcome,[11],inactive
same,outcome,[12],inactive
same,outcome,[13],inactive
COCc1nnc(-c2ccc[n+]([O-])c2)n1-c1c(Cl)c(Cl)cc2[nH]c(=O)c(=O)[nH]c12,outcome,[3],inactive
same,outcome,[14],inactive
same,outcome,[15],inactive
COC(=O)CCCCC(=O)OC,outcome,[3],inactive
same,outcome,[12],inactive
same,outcome,[16],inactive
On1ccccc1=S,outcome,[6],inactive
CCCOC(=O)c1cc(O)c(O)c(O)c1,outcome,[1],inactive
Cc1occc(=O)c1O,outcome,[6],inactive
same,outcome,[17],inactive
[O-]n1ccccc1=S.[O-]n1ccccc1=S.[Zn+2],outcome,[3],inactive
same,outcome,[13],inactive
O=C(Nc1ccc([N+](=O)[O-])cc1Cl)c1cc(Cl)ccc1O,outcome,[2],inactive
CCCOc1ccc(S(=O)(=O)N2CCN(CC)CC2)cc1-c1nc2c(CC)n(Cc3ccccn3)nc2c(=O)[nH]1,outcome,[2],inactive
same,outcome,[16],inactive
C1CCC(SSC2CCCCC2)CC1,outcome,[6],inactive
same,outcome,[18],inactive
same,outcome,[4],inactive
Cc1oc(-c2ccccc2)nc1CCOc1cccc2c1ccn2CCC(=O)O,outcome,[3],inactive
same,AC50,[10],5.98 µM (active)
same,outcome,[4],inactive
same,outcome,[16],inactive
